Measured values published in PubChem BioAssay AID1159580 (chemical genetic matrix, 2015).
“And” between values parts separate entries of the source, which are not always exact repeats. Equal values may be shown once. Among all 5,500 compounds or so, about 2,000 (36%) were called active. Inconclusive results (about 18%) are left out. No stated cut-off is given here; in the data, active means normalized growth mostly below about 0.91 (no sharp cut-off); inconclusive means no clear call, values can overlap the other calls; inactive means mostly above about 0.92. This is one part of the list.

Experiment: chemical genetic growth profiling, strain panel (AID 1159580);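 further: tested at 20 µM; growth read once vehicle control cultures reached saturation at 30 °C; 1 = growth at the plate median or of vehicle wells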
Details: S. cerevisiae deletion strains, growth OD

Measured: normalized growth

COc1cc(C(=O)NCc2ccc(OCCN(C)C)cc2)cc(OC)c1OC
inactive: locus YAL013W, strain DEP1, stronger effect = lower value 1 | locus YAL021C, strain ccr4, stronger effect = lower value 0.993 | locus YAL026C, strain drs2, stronger effect = lower value 0.998 | locus YAL030W, strain snc1, stronger effect = lower value 1 | locus YBL061C, strain skt5, stronger effect = lower value 0.981 | locus YBR009C, strain hhf1, stronger effect = lower value 1 | locus YBR021W, strain FUR4, stronger effect = lower value 1.03 | locus YBR023C, strain chs3, stronger effect = lower value 0.985 | locus YBR171W, strain sec66, stronger effect = lower value 0.999 | locus YBR229C, strain ROT2, stronger effect = lower value 0.951 | locus YBR231C, strain swc5, stronger effect = lower value 0.99 | locus YBR279W, strain paf1, stronger effect = lower value 1 | locus YCL011C, strain gbp2, stronger effect = lower value 1.01 | locus YCL016C, strain dcc1, stronger effect = lower value 0.98 | locus YCL029C, strain bik1, stronger effect = lower value 0.977 | locus YCL061C, strain MRC1, stronger effect = lower value 1 | locus YCL069W, strain vba3, stronger effect = lower value 0.995 | locus YCR088W, strain abp1, stronger effect = lower value 0.99 | locus YDL005C, strain med2, stronger effect = lower value 1.01 | locus YDL035C, strain GPR1, stronger effect = lower value 1.01 | locus YDL040C, strain nat1, stronger effect = lower value 1.02 | locus YDL074C, strain BRE1, stronger effect = lower value 0.951 | locus YDL101C, strain DUN1, stronger effect = lower value 0.973 | locus YDL134C, strain PPH21, stronger effect = lower value 0.996 | locus YDL185W, strain tfp1, stronger effect = lower value 0.979 | locus YDL192W, strain arf1, stronger effect = lower value 0.982 | locus YDR001C, strain nth1, stronger effect = lower value 1 | locus YDR069C, strain doa4, stronger effect = lower value 1 | locus YDR101C, strain arx1, stronger effect = lower value 0.93 | locus YDR137W, strain rgp1, stronger effect = lower value 1.01 | locus YDR150W, strain NUM1, stronger effect = lower value 0.974 | locus YDR159W, strain sac3, stronger effect = lower value 0.953 | locus YDR162C, strain NBP2, stronger effect = lower value 1.01 | locus YDR195W, strain ref2 0.997 | locus YDR297W, strain sur2, stronger effect = lower value 0.981 | locus YDR318W, strain mcm21, stronger effect = lower value 0.992 | locus YDR334W, strain swr1, stronger effect = lower value 0.99 | locus YDR335W, strain msn5, stronger effect = lower value 0.982 | locus YDR388W, stronger effect = lower value 0.988 | locus YDR392W, strain spt3, stronger effect = lower value 0.833 | locus YDR502C, strain sam2, stronger effect = lower value 0.985 | locus YEL003W, strain gim4, stronger effect = lower value 1 | locus YEL037C, strain rad23, stronger effect = lower value 0.988 | locus YEL061C, strain CIN8 (second series), stronger effect = lower value 0.978 | locus YEL061C, strain CIN8, stronger effect = lower value 0.978 | locus YER015W, strain faa2, stronger effect = lower value 0.991 | locus YER016W, strain bim1, stronger effect = lower value 0.994 | locus YER110C, stronger effect = lower value 0.984 | locus YER111C, strain swi4, stronger effect = lower value 0.982 | locus YER155C, strain BEM2 (second series), stronger effect = lower value 0.988 | locus YER155C, strain BEM2, stronger effect = lower value 0.996 | locus YER167W, strain BCK2, stronger effect = lower value 0.997 | locus YFR010W, strain ubp6, stronger effect = lower value 1 | locus YGL078C, strain dbp3, stronger effect = lower value 0.981 | locus YGL086W, strain mad1, stronger effect = lower value 0.966 | locus YGL167C, strain pmr1, stronger effect = lower value 1 | locus YGL173C, strain kem1, stronger effect = lower value 1 | locus YGL227W, strain vid30, stronger effect = lower value 1.01 | locus YGL240W, strain doc1, stronger effect = lower value 0.984 | locus YGL248W, strain PDE1, stronger effect = lower value 0.975 | locus YGL253W, strain hxk2, stronger effect = lower value 0.993 | locus YGR078C, strain PAC10, stronger effect = lower value 0.963 | locus YGR135W, strain pre9, stronger effect = lower value 1.06 | locus YGR229C, strain SMI1, stronger effect = lower value 1.02 | locus YGR252W, strain gcn5, stronger effect = lower value 1.03 | locus YHR013C, strain ard1, stronger effect = lower value 0.949 | locus YHR027C, strain rpn1, stronger effect = lower value 0.979 | locus YHR030C, strain SLT2, stronger effect = lower value 0.985 and 0.966 | locus YHR079C, strain IRE1 (second series), stronger effect = lower value 0.976 | locus YHR079C, strain IRE1, stronger effect = lower value 0.976 | locus YHR094C, strain hxt1, stronger effect = lower value 0.979 | locus YHR129C, strain ARP1, stronger effect = lower value 0.995 | locus YHR142W, strain chs7, stronger effect = lower value 0.982 | locus YHR200W, strain rpn10, stronger effect = lower value 0.983 | locus YIL066C, strain RNR3, stronger effect = lower value 0.963 | locus YIL073C, strain SPO22, stronger effect = lower value 1.04 | locus YIL125W, strain kgd1, stronger effect = lower value 0.976 | locus YIR030C, strain dcg1, stronger effect = lower value 0.989 | locus YJL092W, strain hpr5, stronger effect = lower value 0.997 | locus YJL095W, strain BCK1 (second series), stronger effect = lower value 0.988 | locus YJL095W, strain BCK1, stronger effect = lower value 0.991 and 0.995 | locus YJL115W, strain asf1, stronger effect = lower value 0.993 | locus YJL129C, strain trk1, stronger effect = lower value 0.981 | locus YJL134W, strain LCB3, stronger effect = lower value 0.993 | locus YJL154C, strain vps35, stronger effect = lower value 1.02 | locus YJL164C, strain tpk1, stronger effect = lower value 1 | locus YJL166W, strain qcr8, stronger effect = lower value 0.988 | locus YJL168C, strain set2, stronger effect = lower value 0.979 | locus YJL187C, strain SWE1 (second series), stronger effect = lower value 0.953
